Source: publication PMC5540273 (PLoS ONE, 2017)

Tested on: T1, DCAMKL2
T1 construct: gene DCLK2
Conditions: concentration: 1 μM, replicates: in singlicate; n = 1
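Note: KINOMEscan kinase panel screen.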

| SMILES | %Inh |
| --- | --- |
| COc1cccc(C2=C(Nc3cc(Cl)c(O)c(Cl)c3)C(=O)NC2=O)c1 [SB-390767] | 0% |
| Cc1ccccc1Cn1ccn2c(=O)cc(N3CCOCC3)nc12 [GSK2269905] | 7% |
| Fc1ccc(-c2nn3cccc(F)c3c2-c2ccncc2)cc1 [GW475620] | 0% |
| Cc1nccc(-c2c(-c3ccc(F)cc3)ncn2CCCN2CCOCC2)n1.Cl [SB-282975] | 2% |
| Cc1cccc2c(-c3ccncn3)c(-c3ccc(F)cc3)nn12 [GW515532] | 0% |
| COc1ccc(Nc2nccc(NCCNC(=O)Nc3cc(C)ccc3C)n2)cc1 [GSK1379899] | 0% |
| Nc1nccc(-c2c(-c3ccc(F)cc3)ncn2C2CCN(Cc3ccccc3)CC2)n1 [SB-219980] | 0% |
| CS(=O)(=O)Cc1ccc(Nc2nccc(-c3c(-c4cccc(NC(=O)C5CCCCC5)c4)nn4ncccc34)n2)cc1 [GSK350559] | 15% |
| Cc1ccc(NC(=O)Nc2ccc(Cl)c(C(F)(F)F)c2)cc1-c1ccc(C(=O)Nc2ccncc2)cc1 [GSK1398470] | 11% |
| O=c1cc(N2CCOCC2)nc2n(Cc3ccccc3F)ccn12 [GSK2297428] | 0% |
| O=C(Nc1n[nH]c2nc(-c3ccco3)c(Br)cc12)C1CCN(Cc2ccccc2)C1.O=C(O)[C@H](O)[C@@H](O)C(=O)O (stereo not shown) [SB-742034] | 7% |
| CCn1c(-c2c(N)noc2C)nc2cnccc21 [SB-737856] | 30% |
| Cn1cnc2c(N)ncnc21 [SKF-97623] | 0% |
| O=C(Nc1n[nH]c2cc(-c3ccsc3)ccc12)C1CC1 [SB-732932] | 0% |
| CN1c2ccc(-c3ccc(C(N)=O)cc3)cc2-c2[nH]ncc2S1(=O)=O | 0% |
| Cl.Cl.Cl.N#Cc1ccc(CCNc2nccc(-c3cccc(CN4CCNCC4)c3)n2)cc1 [GSK2137462] | 0% |
| Cn1cncc1C(=O)NC1CCN(c2ccnc(Nc3ccc(F)cc3)n2)C1 (stereo not shown) [GSK1379717] | 0% |
| CS(=O)(=O)CCNCc1nc(-c2ccc3ncnc(Nc4ccc5c(cnn5Cc5ccccc5)c4)c3c2)cs1.Cl.Cl [GW569716] | 0% |
| Cc1cnc(N)c(/C=C/c2cncc(C(=O)NCCc3ccc(Cl)cc3Cl)c2)c1.Cl [GSK190937] | 0% |
| CNCc1ccc2nc(NC(=O)c3ccc(C(C)(C)C)cc3)cn2c1 | 4% |
| CNc1cc(-c2ccc3c(N)n[nH]c3c2)nc(N)n1 [GSK2224810] | 0% |
| CNc1nc(-c2ccc3c(N)n[nH]c3c2)cc(N2C[C@@H](C(=O)Nc3ccccc3)CC[C@H]2C)n1 [GSK2298859] | 11% |
| COc1ccc(Nc2nccc(N3CCC(NC(=O)c4cc5ccccc5s4)C3)n2)cc1 (stereo not shown) [GSK1379738] | 0% |
| COc1ccc(CSc2nnc(-c3ccc4nccn4c3)o2)cc1C(F)(F)F | 0% |

Tested on: T2, DCAMKL3
T2 construct: gene DCLK3
Conditions: concentration: 1 μM, replicates: in singlicate; n = 1

| SMILES | %Inh |
| --- | --- |
| COc1cc2ncnc(Nc3cccc(Br)c3)c2cc1OC.Cl [GI230329] | 10% |
| CS(=O)(=O)CCNCc1nc(-c2ccc3ncnc(Nc4ccc(OCc5ccccc5)c(Cl)c4)c3c2)cs1.Cl [GW582764] | 6% |
| COc1ccc2cc(-c3nc(-c4ccccc4C(C)C)[nH]c3-c3ccncc3)ccc2c1 [SB-660566] | 23% |
| COc1ccc(Nc2nccc(N3CCC(NC(=O)C(C)c4ccc(Cl)cc4)CC3)n2)cc1 (stereo not shown) [GSK1379812] | 0% |
| Cc1ccccc1-c1cc(-c2c[nH]nc2-c2ccccn2)ccn1 [GW680061] | 12% |
| CC[C@@H]1CO[C@H](C(=O)Nc2ccccc2)CN1c1cc(-c2ccc3c(N)n[nH]c3c2)nc(NC)n1 [GSK2376236] | 90% |
| O=C1NC(=O)C(c2ccc(Cl)cc2)=C1Nc1cccc(Cl)c1 [SB-317651] | 17% |
| Cc1c(Cn2c3ccccc3n3c(=O)cc(N4CCOCC4)nc23)cccc1C(F)(F)F [GSK2306394] | 0% |
| Cc1ccc(NC(=O)Nc2ccccc2F)cc1-c1ccc(C(=O)Nc2ccncc2)cc1 [GSK1398477] | 26% |
| O=c1cc(N2CCOCC2)nc2n(Cc3cccc(Cl)c3Cl)c3ccccc3n12 [GSK2299009] | 10% |
| CC(=O)c1c(C)c2cnc(Nc3ccn(C)n3)nc2n(C2CCCC2)c1=O | 0% |
| COc1cccc(CNC(=O)NC2CCN(c3ccnc(Nc4ccc(F)cc4)n3)C2)c1 (stereo not shown) [GSK1379723] | 0% |
| CC(=O)c1c(C)c2cnc(Nc3ccc(N4CCNCC4)cn3)nc2n(C2CCCC2)c1=O | 0% |
| COc1cccc(C2=C(Nc3cc(Cl)c(O)c(Cl)c3)C(=O)NC2=O)c1 [SB-390767] | 26% |
| Cc1ccccc1Cn1ccn2c(=O)cc(N3CCOCC3)nc12 [GSK2269905] | 4% |
| Fc1ccc(-c2nn3cccc(F)c3c2-c2ccncc2)cc1 [GW475620] | 10% |
| Cc1nccc(-c2c(-c3ccc(F)cc3)ncn2CCCN2CCOCC2)n1.Cl [SB-282975] | 3% |
| Cc1cccc2c(-c3ccncn3)c(-c3ccc(F)cc3)nn12 [GW515532] | 1% |
| COc1ccc(Nc2nccc(NCCNC(=O)Nc3cc(C)ccc3C)n2)cc1 [GSK1379899] | 0% |

| SMILES | %Inh |
| --- | --- |
| Nc1nccc(-c2c(-c3ccc(F)cc3)ncn2C2CCN(Cc3ccccc3)CC2)n1 [SB-219980] | 13% |
| CS(=O)(=O)Cc1ccc(Nc2nccc(-c3c(-c4cccc(NC(=O)C5CCCCC5)c4)nn4ncccc34)n2)cc1 [GSK350559] | 0% |
| Cc1ccc(NC(=O)Nc2ccc(Cl)c(C(F)(F)F)c2)cc1-c1ccc(C(=O)Nc2ccncc2)cc1 [GSK1398470] | 5% |
| O=c1cc(N2CCOCC2)nc2n(Cc3ccccc3F)ccn12 [GSK2297428] | 3% |
| O=C(Nc1n[nH]c2nc(-c3ccco3)c(Br)cc12)C1CCN(Cc2ccccc2)C1.O=C(O)[C@H](O)[C@@H](O)C(=O)O (stereo not shown) [SB-742034] | 20% |
| CCn1c(-c2c(N)noc2C)nc2cnccc21 [SB-737856] | 0% |
| Cn1cnc2c(N)ncnc21 [SKF-97623] | 11% |
| O=C(Nc1n[nH]c2cc(-c3ccsc3)ccc12)C1CC1 [SB-732932] | 74% |
| CN1c2ccc(-c3ccc(C(N)=O)cc3)cc2-c2[nH]ncc2S1(=O)=O | 0% |
| Cl.Cl.Cl.N#Cc1ccc(CCNc2nccc(-c3cccc(CN4CCNCC4)c3)n2)cc1 [GSK2137462] | 0% |
| Cn1cncc1C(=O)NC1CCN(c2ccnc(Nc3ccc(F)cc3)n2)C1 (stereo not shown) [GSK1379717] | 0% |
| CS(=O)(=O)CCNCc1nc(-c2ccc3ncnc(Nc4ccc5c(cnn5Cc5ccccc5)c4)c3c2)cs1.Cl.Cl [GW569716] | 4% |
| Cc1cnc(N)c(/C=C/c2cncc(C(=O)NCCc3ccc(Cl)cc3Cl)c2)c1.Cl [GSK190937] | 23% |
| CNCc1ccc2nc(NC(=O)c3ccc(C(C)(C)C)cc3)cn2c1 | 24% |
| CNc1cc(-c2ccc3c(N)n[nH]c3c2)nc(N)n1 [GSK2224810] | 28% |
| CNc1nc(-c2ccc3c(N)n[nH]c3c2)cc(N2C[C@@H](C(=O)Nc3ccccc3)CC[C@H]2C)n1 [GSK2298859] | 76% |
| COc1ccc(Nc2nccc(N3CCC(NC(=O)c4cc5ccccc5s4)C3)n2)cc1 (stereo not shown) [GSK1379738] | 0% |
| COc1ccc(CSc2nnc(-c3ccc4nccn4c3)o2)cc1C(F)(F)F | 0% |
